The test system of one experiment is HB3. The experiment in a line: qHTS profiling for inhibitors of Plasmodium falciparum proliferation (AID 504749). Note: potency is the fitted concentration of half-maximal effect. Particulars: P. falciparum in erythrocytes, SYBR Green DNA, 72 h; series mostly up to 28.7 µM. An outline of the steps:
(§1)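 Infected RBCs, 0.3% parasitemia/2.5% Hct final; cpd 72 h, 37 C, 5% CO2; lysis buffer with saponin/triton/SYBR Green I, o/n RT dark; FI 485/535; norm. to artemisinin (0.29 uM) and DMSO.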
On the technique in general: qHTS replaces the single test concentration by a dilution series.

The test system of another experiment is ICS. Described as above. As to conditions: P. falciparum in erythrocytes, SYBR Green DNA, 72 h; series mostly up to 28.7 µM. An outline of the steps: as §1
A further experiment deals with JCK. The experiment is described as above. As to conditions: P. falciparum in erythrocytes, SYBR Green DNA, 72 h; series mostly up to 28.7 µM. An outline of the steps: as §1
For another experiment, the system named is N140. The description is as above. As to conditions: P. falciparum in erythrocytes, SYBR Green DNA, 72 h; series mostly up to 28.7 µM. An outline of the steps: as §1
A further experiment has as its system P93_24. The experiment is described as above. Particulars: P. falciparum in erythrocytes, SYBR Green DNA, 72 h; series mostly up to 28.7 µM. An outline of the steps: as §1
Another experiment concerns P94_40. Described as above. Particulars: P. falciparum in erythrocytes, SYBR Green DNA, 72 h; series mostly up to 28.7 µM. An outline of the steps:
as §1

The subject of a further experiment is PAD. The description is as above. As to conditions: P. falciparum in erythrocytes, SYBR Green DNA, 72 h; series mostly up to 28.7 µM. An outline of the steps: as §1
The test system of another experiment is PC15. Described as above. Particulars: P. falciparum in erythrocytes, SYBR Green DNA, 72 h; series mostly up to 28.7 µM. An outline of the steps: as §1
The subject of another experiment is PC26. The description is as above. As to conditions: P. falciparum in erythrocytes, SYBR Green DNA, 72 h; series mostly up to 28.7 µM. An outline of the steps:
as §1

The test system of a further experiment is PC49. Described as above. Particulars: P. falciparum in erythrocytes, SYBR Green DNA, 72 h; series mostly up to 28.7 µM. An outline of the steps: as §1
The subject of another experiment is SC27B. Described as above. Particulars: P. falciparum in erythrocytes, SYBR Green DNA, 72 h; series mostly up to 28.7 µM. An outline of the steps:
as §1

A further experiment deals with TAB109. Described as above. Particulars: P. falciparum in erythrocytes, SYBR Green DNA, 72 h; series mostly up to 28.7 µM. An outline of the steps:
as §1

The next experiment has as its system TAB113. The experiment is described as above. Particulars: P. falciparum in erythrocytes, SYBR Green DNA, 72 h; series mostly up to 28.7 µM. An outline of the steps:
as §1

The next experiment deals with TAB165. The experiment is described as above. As to conditions: P. falciparum in erythrocytes, SYBR Green DNA, 72 h; series mostly up to 28.7 µM. An outline of the steps:
as §1

The test system of the next experiment is W2. The experiment is described as above. As to conditions: P. falciparum in erythrocytes, SYBR Green DNA, 72 h; series mostly up to 28.7 µM. An outline of the steps: as §1
The next experiment deals with HEK293. Nature of the experiment: Cytotoxic Profiling of Annotated Libraries Using Quantitative High-Throughput Screening (AID 1296008). For max response: % is set by controls: 0 for no effect and ±100 for the full control effect. Particulars: Five cell lines viability, CellTiter-Glo ATP luminescence, 48-72 h; max response: stronger effect = lower value. An outline of the steps:
(§2)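 Cytotoxicity was measured as CellTiter-Glo ATP luminescence, read after 10 min at room temperature. Compound treatment of the cells lasted 48 or 72 hr at 37 degrees Celsius in a qHTS format.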
For orientation: Cellular ATP, detected with luciferase, serves as a proxy for viable cell number.

The subject of the next experiment is HaCat. The experiment is described as above. As to conditions: Five cell lines viability, CellTiter-Glo ATP luminescence, 48-72 h; max response: stronger effect = lower value. An outline of the steps:
as §2

The next experiment concerns KB-3-1. The experiment is described as above. As to conditions: Five cell lines viability, CellTiter-Glo ATP luminescence, 48-72 h; max response: stronger effect = lower value. An outline of the steps:
as §2

A further experiment has as its system NIH3T3. Described as above. As to conditions: Five cell lines viability, CellTiter-Glo ATP luminescence, 48-72 h; max response: stronger effect = lower value. An outline of the steps: as §2
The test system of a further experiment is CRL-7250. Described as above. Particulars: Five cell lines viability, CellTiter-Glo ATP luminescence, 48-72 h; max response: stronger effect = lower value. An outline of the steps: as §2

Structures are written as SMILES. Inconclusive results are not listed. A number with no mark means an inactive call. Active and inactive are the calls of the source. Calls come from the whole dose curve; as a rule, active = well fitted inhibition curve with a large enough effect; inconclusive = small, poorly fitted or top-dose-only effect; inactive = flat fitted curve, though single readings scatter.
Note: nearly all actives have a fitted effect of over 60% in size.

Consider `CCC1Nc2cc(Cl)c(S(N)(=O)=O)cc2S(=O)(=O)N1` (stereo unspecified), for which the Potency entry with HB3, with ICS, in the experiment with JCK, with N140, in the experiment with P93_24 and in the experiment on P94_40 was “inactive” in each case. In addition, the Potency result in the experiment with PAD, with PC15, in the experiment on PC26, in the experiment on PC49, in the experiment with SC27B and in the experiment on TAB109 was “inactive” throughout. Also, the Potency entry in the experiment on TAB113, in the experiment on TAB165 and with W2 was “inactive” each time. Moreover, in the experiment on HEK293, the call was inactive. In addition, the max response with HaCat was 3.1%; in the experiment with KB-3-1, -3.7%; with NIH3T3, 3.7%.

On to `C[N+]1(C)CCC(=C(c2ccccc2)c2ccccc2)CC1`, for which the Potency entry with JCK, in the experiment with N140, in the experiment on P93_24, in the experiment with P94_40, with PAD and in the experiment with PC26 was “inactive” throughout. Also, the Potency entry with PC49, in the experiment on SC27B, in the experiment on TAB109, with TAB113 and in the experiment with W2 was “inactive” throughout. Moreover, the values for the max response with CRL-7250, in the experiment on KB-3-1 and in the experiment with NIH3T3 were -1%, 3.66% and -1.38%, respectively. Also, the call in the experiment on HaCat was inactive.

On to `CC(C)(Cc1c[nH]c2ccccc12)NCC(O)COc1ccccc1C#N` (stereo unspecified), for which the Potency is 11.2 µM (active) in the experiment on ICS; 11.2 µM (active) in the experiment on P94_40; 10 µM (active) with TAB109; 12.6 µM (active) with TAB165; 3.79 µM (active) with W2. The Potency result in the experiment on JCK, in the experiment with PC26 and in the experiment with PC49 was “inactive” each time. Moreover, the max response in the experiment on CRL-7250 was -4.9%; in the experiment on HaCat, -15.6%; with KB-3-1, 19.5%; in the experiment with NIH3T3, -8.73%.

On to `O=C(CN1CCN(Cc2ccc3c(c2)OCO3)CC1)N1c2ccccc2Sc2ccccc21`, for which the Potency in the experiment with ICS is 10 µM (active); in the experiment on P93_24, 8.91 µM (active); in the experiment on P94_40, 8.91 µM (active); in the experiment on PAD it was 12.6 µM (active); in the experiment with TAB109, 3.55 µM (active); in the experiment on TAB165 it was 10 µM (active). The Potency with W2 was 6.01 µM (active). Also, the Potency entry with JCK and in the experiment on PC49 was “inactive” in each case. The max response in the experiment on CRL-7250 was -6.96%. For the same molecule, the call in the experiment with HaCat and in the experiment on NIH3T3 was inactive.

As to `C[C@@H](O)[C@H]1C(=O)N2C(C(=O)O)=C([C@H]3CCCO3)S[C@H]12`, the max response in the experiment with HEK293 was -1.4%; in the experiment on KB-3-1, 3.93%. For the same molecule, the outcome in the experiment on HaCat and with NIH3T3 was inactive.

Consider `CC(C)NCC(O)c1ccc2ccccc2c1` (stereo unspecified), for which the Potency with HB3 is 12.6 µM (active); in the experiment with ICS it was 2 µM (active); in the experiment on N140, 4.47 µM (active); in the experiment on P93_24, 8.91 µM (active); with P94_40 it was 5.01 µM (active); in the experiment with PAD, 3.98 µM (active). The Potency in the experiment with PC15 is 7.94 µM (active); in the experiment on PC26, 7.57 µM (active); with SC27B, 8.91 µM (active); in the experiment on TAB109, 8.91 µM (active); in the experiment with TAB113 it was 4.47 µM (active); in the experiment with TAB165, 10 µM (active). Further, the Potency in the experiment on W2 is 1.9 µM (active). Moreover, the max response was 3.16% with CRL-7250 and -2.59% in the experiment with KB-3-1. Also, the result in the experiment on HaCat and with NIH3T3 was inactive.

Take `COc1ccccc1N1CCN(CCCCNC(=O)c2ccc(-c3ccc(C(C)=O)cc3)cc2)CC1`: the Potency result in the experiment with HB3, in the experiment with JCK, with N140, in the experiment on P93_24, in the experiment with P94_40 and with PAD was “inactive” throughout. Also, the Potency result in the experiment on PC15, in the experiment with PC26, in the experiment with PC49, with SC27B, in the experiment on TAB109 and with TAB113 was “inactive” each time. In addition, the Potency entry in the experiment on TAB165 and with W2 was “inactive” in each case. Further, the Potency with ICS was 14.1 µM (active). The figures for the max response with CRL-7250 and in the experiment with NIH3T3 were -9.94% and -11%, respectively. In addition, the molecule was called inactive in the experiment with HaCat.

Consider `N#C/C(=C1\SCC(c2ccccc2Cl)S1)n1ccnc1` (stereo unspecified), for which the max response in the experiment with HEK293 is -7.28%; in the experiment with KB-3-1, 0.837%; with NIH3T3 it was -9.88%. In addition, the molecule was called inactive in the experiment with HaCat.

(Values after PubChem BioAssay (NCATS).)
